Test results reported in ChEMBL document CHEMBL1157539, “Thousands of chemical starting points for antimalarial lead identification” (Nature, 2010).

Columns and labels:
Format in all cases: functional
Plasmodium falciparum [1] = assay: GSK_TCMDC: Inhibition of Plasmodium falciparum 3D7 in whole red blood cells, using parasite LDH activity as an index of growth. Test compounds present at 2uM
Plasmodium falciparum [2] = assay: GSK_TCMDC: Inhibition of Plasmodium falciparum Dd2 in whole red blood cells, using parasite LDH activity as an index of growth. Test compounds present at 2uM
HepG2 = assay: GSK_TCMDC: Percent inhibition of human HepG2 cell line. Test compounds present at 10uM.

| Compound | Inhibition (Plasmodium falciparum [1]) [%] | Inhibition (Plasmodium falciparum [2]) [%] | Inhibition (HepG2) [%] |
| --- | --- | --- | --- |
| O=C(O)C(F)(F)F.O=S(=O)(NCCN1CCCC1)c1ccc(-c2ccc(CNCc3ccccc3)cc2)cc1 | 99 | 28 | 47 |
| CCCc1cc(Cc2cnc(N)nc2N)cc(CCC)c1O.Cl | 96 | 5 | 64 |
| Cl.N=C1N=C(N)NCN1OCc1ccc(Cl)c(Cl)c1 | 95 | 4 | 14 |
| COc1ccccc1C1CCN(CCCCNC(=O)c2ccc(/C=C/c3cc(Cl)cc(Cl)c3)cc2)CC1 | 96 | 30 | 36 |
| COc1cccc(NC(=O)COc2ccc(C(=O)Nc3nc4ccccc4[nH]3)cc2)c1 | 99 | 29 | 19 |
| Cc1[nH]cnc1CSCCNC(=N)NCCCCCCCCNC(=N)NCCSCc1nc[nH]c1C.Cl | 96 | 95 | 24 |
| COC(=O)c1cccc(CNCc2cccc(-c3csc(-c4nc5ccccc5[nH]4)c3)c2)c1.O=C(O)C(F)(F)F | 100 | 44 | 0 |
| O=C(O)C(F)(F)F.O=S(=O)(NCCN1CCCC1)c1cccc(-c2ccccc2CNC2Cc3ccccc3C2)c1 | 99 | 76 | 35 |
| O=C(Nc1ccc(-c2nc3ccccc3[nH]2)cc1)c1cccc(S(=O)(=O)N2CCCC2)c1 | 100 | 64 | 0 |
| COc1ccc2nccc([C@@H](O)CN3CCC(NCc4cc5oc(=O)n(C)c5cc4F)CC3)c2c1.O=C(O)C(=O)O | 99 | 72 | 0 |
| CCCOc1cc(Cc2cnc(N)nc2N)cc(OC)c1OC | 85 | 1 | 21 |
| COc1cc(C=NN=c2cc(C)[nH]c3ccccc23)cc(OC)c1OC | 100 | 95 | 5 |
| COc1c(CNCCCCCCNCc2cc(Cl)c3ccccc3c2OC)cc(Cl)c2ccccc12.CS(=O)(=O)O | 96 | 45 | 100 |
| NCCCNc1nc(Nc2ccc(C(F)(F)F)cc2F)c2c(=O)[nH]ccc2n1.O=C(O)C(F)(F)F | 95 | 15 | 23 |
| COc1cccc(C(=O)NC(C=Cc2ccccc2)c2cc(Cl)c3cccnc3c2O)c1 (stereo unspecified) | 95 | 58 | 27 |
| Cc1cccc2nc(-c3cccc(-c4ccc(NC(=O)C(C)CN5CCN(C)CC5)cc4)c3)[nH]c12 (stereo unspecified) | 99 | 100 | 7 |
| Cc1cccc(Nc2nc(NCCCCN)nc3cc[nH]c(=O)c23)c1.O=C(O)C(F)(F)F | 98 | 97 | 34 |
| Fc1cccc(CNc2ncc(-c3ccsc3)c(-c3nccs3)n2)c1 | 91 | 85 | 15 |
| Cl.OCC(CO)(CO)NCc1ccc2c3c(cccc13)-c1ccccc1-2 | 87 | 76 | 73 |
| CCOc1cc2ncnc(Nc3ccc(OCc4c(F)cccc4F)c(OC)c3)c2cc1OCC.Cl | 96 | 60 | 7 |
| CC(NC(=O)c1ccc(O)c(-c2ccc(Cl)c(Cl)c2)c1)C(=O)NC1CCCCC1 (stereo unspecified) | 96 | 82 | 0 |

| Compound | Inhibition (Plasmodium falciparum [1]) [%] | Inhibition (Plasmodium falciparum [2]) [%] | Inhibition (HepG2) [%] |
| --- | --- | --- | --- |
| N=C(N)Nc1nc(-c2cccc(NC(=O)Cc3ccccc3)c2)cs1 | 99 | 9 | 1 |
| O=C(Nc1cccnc1)c1cc(-c2cccnc2)nc2ccc(Cl)cc12 | 97 | 50 | 45 |
| Cc1ccc(C)c(CN2CCC(CNC(=O)c3cc4ccc5cccnc5c4[nH]3)CC2)c1 | 95 | 10 | 25 |
| COCCN1CCC(CNCC(C)(C)c2nc(-c3ccc(Cl)c(O)c3)c(-c3ccncc3)[nH]2)CC1.Cl | 100 | 2 | 0 |
| CN1CCN(CC(=O)Nc2ccc(-c3ccc(-c4nc5ccccc5[nH]4)cc3)cc2)CC1 | 98 | 80 | 18 |
| CCn1ccc2c(N3CCCCS3(=O)=O)cc(C(=O)N[C@@H](Cc3ccccc3)[C@H](O)CNC(C)(C)CCCC(C)C)cc21 | 96 | 98 | 23 |
| COc1ccc(CC(=O)Nc2ccc(-c3cccc(-c4nc5cccc(C)c5[nH]4)c3)cc2)cc1O | 96 | 30 | 6 |
| Cc1cccc(Oc2cccc3[nH]nc(N)c23)c1 | 85 | 0 | 6 |
| Cl.O=C(NC1CCC(CCN2Cc3cccc(C(F)(F)F)c3C2)CC1)c1cccc(-c2cccnc2)c1 (stereo unspecified) | 100 | 67 | 26 |
| CCN(CC)Cc1ccc2c(=O)cc(CCc3cccc(F)c3F)n(CC(=O)N(Cc3ccc(-c4ccc(C(F)(F)F)cc4)cc3)C(C)C)c2c1.O=C(O)C(O)C(O)C(=O)O | 100 | 63 | 82 |
| CC(C)CNC(=O)c1cncc(-c2ccc(CNCCCc3ccccc3)cc2)c1.O=C(O)C(F)(F)F | 100 | 73 | 28 |
| CN1CCN(c2ccc(CNc3ccc4ncc(-c5ccc(OC(F)(F)F)cc5)n4n3)cc2)CC1 | 94 | 87 | 13 |
| CCC(CC(C)C(=O)O)=C(c1ccccc1)c1ccccc1 (stereo unspecified) | 98 | 1 | 12 |
| CC(C)c1ccc(CN2CCC(CNC(=O)c3cc(-c4cccc(Cl)c4)cs3)C2)cc1.O=C(O)C(F)(F)F (stereo unspecified) | 99 | 43 | 42 |
| C[C@@H](NC(=O)c1nn(-c2ccc(Cl)cc2)c(=O)c2ccccc12)C(C)(C)C | 95 | 20 | 7 |
| O=C(Nc1ccc(OC2CCN(Cc3ccc(F)cc3)C2)c(Cl)c1)c1ccoc1.O=C(O)C(F)(F)F (stereo unspecified) | 90 | 90 | 13 |
| CCN(CC)CCCN(C(=O)c1cc2c(C)nn(-c3ccccc3)c2s1)c1nc(-c2ccc(OC)cc2)cs1.Cl | 89 | 32 | 12 |
| CS(=O)(=O)O.CSc1ccc2ccccc2c1CNCCCCCCNCc1c(SC)ccc2ccccc12 | 99 | 74 | 83 |
| Cc1[nH]c(C)c(-c2cccc(-c3ccc(OC(F)(F)F)cc3)c2)c(=O)c1Br | 97 | 96 | 45 |
| O=C(O)C(F)(F)F.Oc1ccc(CCNc2nc(NCCCOc3cccc(-c4ccccc4)c3)nc(N3CCNCC3)n2)cc1 | 89 | 14 | 40 |
| CS(=O)(=O)CCNCc1cccc(-c2ccc3c(Nc4ccc(Oc5ccccc5)cc4)ccnc3c2)c1 | 100 | 96 | 18 |

| Compound | Inhibition (Plasmodium falciparum [1]) [%] | Inhibition (Plasmodium falciparum [2]) [%] | Inhibition (HepG2) [%] |
| --- | --- | --- | --- |
| O=C(NCc1cccc(Cl)c1)c1ccc(CNC2CCN(Cc3ccccc3)CC2)cc1.O=C(O)C(F)(F)F | 100 | 50 | 13 |
| CS(=O)(=O)NCCCNCc1cccc(-c2csc(-c3nc4ccccc4[nH]3)c2)c1.O=C(O)C(F)(F)F | 95 | 9 | 23 |
| Cc1cc(=NN=Cc2ccc(F)cc2)c2ccc(C(F)(F)F)cc2[nH]1 | 95 | 24 | 4 |
| O=C(O)C(F)(F)F.OC1CCCN(Cc2ccc(-c3ccc(-c4nc5cc(F)ccc5[nH]4)s3)cc2)C1 (stereo unspecified) | 100 | 99 | 40 |
| Cl.O=C1COc2ccc(S(=O)(=O)N3CCC[C@@H]3CCN3CCC(c4c[nH]c5cnccc45)CC3)cc2N1 | 100 | 6 | 0 |
| COc1ccccc1-c1nc2nc(N)nc(N)c2nc1-c1ccccc1OC | 84 | 1 | 27 |
| CC(C)Nc1nc(NCCc2c[nH]cn2)nc(NCc2cccc3ccccc23)n1 | 90 | 0 | 4 |
| O=C(N[C@H]1CCN(Cc2ccc(OCCCN3CCCCC3)cc2)C1)c1ccc(Cl)c(Cl)c1 | 100 | 36 | 27 |
| COC(=O)c1cc(C(O)CNC(C)CCc2cccc(F)c2)ccc1O.Cl (stereo unspecified) | 94 | 77 | 38 |
| CS(=O)(=O)Nc1cccc(-c2cnc3[nH]cc(-c4ccc(C(=O)O)c(F)c4)c3c2)c1 | 99 | 76 | 27 |
| CCn1c(-c2nonc2N)nc2c(-c3ccccc3)ncc(OCCCNCCCN3CCOCC3)c21.O=C(O)C(F)(F)F | 100 | 91 | 28 |
| Cc1ccc(NC(=O)c2cc(Br)cc(N3CCC(N(C)C)CC3)c2)cc1F.O=C(O)C(F)(F)F | 100 | 80 | 23 |
| O=C(Nc1ccc(-c2cccc(-c3nc4cc(C(F)(F)F)ccc4[nH]3)c2)cc1)c1ccncc1 | 100 | 23 | 63 |
| CCCCCCCCS(=O)(=O)NCCCC1CCN(CCCCCNC(=O)C=Cc2ccc(Cl)c(Cl)c2)CC1 | 91 | 26 | 100 |
| COc1cccc(C(=O)NCc2cccs2)c1OCc1ccccc1 | 96 | 0 | 0 |
| Cc1nn(C)cc1C(C)Nc1nncc(-c2ccc(C(F)(F)F)cc2)n1 (stereo unspecified) | 100 | 99 | 0 |
| COc1ccc(N2C(=O)c3c(c4ccccc4n3C)C2c2ccccc2O)cc1 (stereo unspecified) | 96 | 91 | 32 |
| COc1ccccc1C(=O)Nc1ccc(Nc2nc(C)cc(N3CCOCC3)n2)cc1 | 98 | 22 | 28 |
| COc1ccc(NC(=O)NCC2CCCN(CCCCCNC(=O)/C=C/c3ccc(Cl)c(Cl)c3)C2)c(OC)c1 (stereo unspecified) | 95 | 0 | 8 |
| CCc1c(CCNC/C=C/C=C/CNCCc2ccc(OC)c(OC)c2CC)ccc(OC)c1OC.Cl | 100 | 99 | 75 |
